Compound activity (PubChem)
Compounds with a hit are over-represented: about 13% of the library has one in this group of screens.
Marburg entry inh – qHTS for inhibitors of binding or entry into cells for Marburg Virus | Potency, µM (doses to about 37.8 µM), most hits filed as inhibitors | actives 1.8% (n = 300,000) | Marburg virus pseudotyped entry inhibition, cell reporter; calls by dose curve; tested in HEK293 cells
Shiga inhibitor – A qHTS for Small Molecule Inhibitors of Shiga Toxin | inhibition, % at 38.7 µM | Vero cells, Shiga toxin protein synthesis inhibition reporter | AID 2315, 2010 | actives 9.2% (n = 290,000); in the data active means inhibition mostly above about 28%, no sharp cut-off; inactive means mostly below about 43%
LASV entry inh – qHTS for Inhibitors of binding or entry into cells for Lassa Virus; Potency, µM (top dose mostly 37.9 µM), hits mostly inhibitors; Lassa virus pseudotype entry inhibition, cell reporter; AID 540256, 2011; actives 1.2% (n = 300,000); calls by dose curve; tested in HEK293 cells; further: nearly all actives have a fitted effect of over 50% in size
CHX counter – Cycloheximide Counterscreen for Small Molecule Inhibitors of Shiga Toxin; cell reporter, cycloheximide protein synthesis inhibition counterscreen; max response, %; actives 12% (n = 300,000); AID 2314, 2010; in the data active means max response mostly above about 13%, no sharp cut-off; inactive means mostly below about 14%; further: read at 38.3 µM for the half of the compounds with a filed dose
FMDV inh – High Throughput Screening for Foot and Mouth Disease Virus Antivirals | FMDV antiviral cell-based qHTS | Potency, µM (highest dose often 57.9 µM), most hits filed as inhibitors | actives 1.2% (n = 410,000) | AID 1159524, 2015; calls by dose curve; tested in HEK293T cells; further: read-out not given here; nearly all actives have a fitted effect of over 45% in size
HCV inh – qHTS Assay for Inhibitors of Hepatitis C Virus (HCV); Huh7.5.1 HCVcc-Cre infection, luciferase reporter, 44 h; Potency, µM (titrated, usually from 41.8 µM), most hits filed as inhibitors; actives 3.4% (n = 340,000); AID 651820, 2012; active means well fitted inhibition curve with a large enough effect; inconclusive means small, poorly fitted or top-dose-only effect, or another doubt; inactive means no such curve, though single readings can be large or run the other way
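1,000 cells/well; 4 h culture; + compound; + HCVcc-Cre (~0.5 moi); 44 h; luciferase substrate, RT 15 min; read 15 sec.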
Large screens that a line does not name were inactive.

O=C(CSc1nc2ccccc2c(=O)n1NC(=O)c1ccccc1)c1ccc(Cl)cc1	Marburg entry inh inconclusive, Shiga inhibitor 97.7, LASV entry inh inconclusive, CHX counter 34.4
COc1cc(/C=N/Nc2nc(Nc3ccc(C)cc3)nc(-n3nc(C)cc3C)n2)cc(OC)c1OC	Marburg entry inh inconclusive, Shiga inhibitor 109, LASV entry inh inconclusive, HCV inh inconclusive
COc1ccc(CCNC(=O)c2ccc3nc(-c4ccco4)c(-c4ccco4)nc3c2)cc1OC	Marburg entry inh 10.3µM, LASV entry inh 8.2µM, FMDV inh 15.8µM, HCV inh 2.82µM
COc1cccc(NC(=O)c2cc([N+](=O)[O-])ccc2NC(=O)CNCC2CCCO2)c1 (stereo not given)	Marburg entry inh inconclusive, HCV inh inconclusive
Fc1ccccc1NC(=S)N/N=C/c1ccccc1Br	CHX counter 22
CCCCN(CC)CCCNC(=O)c1ccc2c(c1)N(CC)C(=O)c1ccccc1S2(=O)=O	Marburg entry inh inconclusive, LASV entry inh inconclusive
CCOc1ccccc1NC(=O)N(Cc1ccc(F)cc1)C1CCN(CC)CC1	LASV entry inh inconclusive (no result: Marburg entry inh, Shiga inhibitor, CHX counter, HCV inh)
CSc1nnc2sc3cc(C)ccc3n12	none (no result: Marburg entry inh, Shiga inhibitor, LASV entry inh, CHX counter, HCV inh)
O=C(Cn1ccc2cc(S(=O)(=O)N3CCCCC3)ccc21)NCc1ccccc1Cl	LASV entry inh inconclusive (no result: Marburg entry inh, Shiga inhibitor, CHX counter, HCV inh)
COCCNc1oc(-c2ccc(F)cc2)nc1C#N	Marburg entry inh inconclusive, LASV entry inh inconclusive
Cc1ccnc(NC(=O)CSc2ccccn2)c1	CHX counter 29.2 (no result: LASV entry inh)
Cc1ccc(N2C(=O)c3ccccc3C2=O)cc1C	none
O=C(CSc1nc(=O)n2ccccc2n1)Nc1cccc2ccccc12	none (no result: Shiga inhibitor, CHX counter)
COc1cccc(-c2nn(C)c3sc(C(=O)NCc4ccccn4)cc23)c1	Marburg entry inh inconclusive, HCV inh 10µM
O=c1c([N+](=O)[O-])cccn1Cc1ccccc1Cl	Marburg entry inh inconclusive, LASV entry inh inconclusive
COc1cc(C(=O)O/N=C(\N)c2cccc([N+](=O)[O-])c2)cc(OC)c1OC	HCV inh inconclusive
O=C(O)c1cccc(COc2ccc(CO)cc2Cl)c1	Marburg entry inh inconclusive, LASV entry inh 0.29µM (no result: FMDV inh)
O=C(CCl)N(Cc1cc(=O)[nH]c2ccccc12)c1ccccc1	FMDV inh 14µM, HCV inh inconclusive (no result: LASV entry inh)
COc1ccc(C2=NOC(C(=O)Nc3cc(C)nn3-c3ccccc3)C2)cc1OC (stereo not given)	none (no result: Marburg entry inh, LASV entry inh)
COCCN=C1N[C@@H](c2ccccc2)C(C(=O)OC)=C(C)N1Cc1ccccc1	none (no result: Marburg entry inh, LASV entry inh)
O=C(c1ccc(CSc2nc3ccncc3[nH]2)cc1)N1CCN(c2cccc(Cl)c2)CC1	Marburg entry inh inconclusive, LASV entry inh 25.9µM, FMDV inh inconclusive, HCV inh 7.94µM
Cc1cccc(C(=O)Nc2sc3c(c2C(=O)O)CCCC3)c1	Marburg entry inh 2µM, Shiga inhibitor 93, LASV entry inh inconclusive, CHX counter 47, HCV inh inconclusive
Cc1c(C(=O)N2CCCC(C)C2)sc2ncnc(NCCN3CCCCC3)c12 (stereo not given)	none (no result: Marburg entry inh, Shiga inhibitor, LASV entry inh, CHX counter, HCV inh)
O=[N+]([O-])c1cc(-c2nnc(Nc3ccc(O)cc3)c3ccccc23)ccc1N1CCOCC1	Marburg entry inh inconclusive, LASV entry inh inconclusive, FMDV inh 20µM, HCV inh inconclusive
O=C(c1ccc(Cl)c(S(=O)(=O)N2CCCC2)c1)N1CCN(c2ccccc2F)CC1	LASV entry inh inconclusive, HCV inh inconclusive
Cc1ccc(C(=O)CCC2CCCCC2=O)cc1 (stereo not given)	Marburg entry inh inconclusive, Shiga inhibitor 101, LASV entry inh inconclusive, CHX counter 33
CCCCc1nc2sc3c(c2c(=O)n1NC(=O)c1ccco1)CC(C)(C)OC3	none (no result: Marburg entry inh, LASV entry inh)
Cc1nnc(SCC(=O)Nc2cc(S(=O)(=O)N3CCCC3)ccc2Cl)s1	Marburg entry inh inconclusive
CCOc1ccccc1CNC(=O)c1cc2oc3ccccc3c2n1CC	Marburg entry inh 3.3µM, LASV entry inh 5.2µM, HCV inh inconclusive
O=C(O)c1cc(Br)ccc1NN=C1CCCCC1	CHX counter 21
CCCCc1ccc(S(=O)(=O)NCCc2ccncc2)cc1	LASV entry inh inconclusive, HCV inh 11µM
COc1ccc(C(=O)OCC(=O)Nc2sccc2C(N)=O)cc1OC	CHX counter 9.3, FMDV inh inconclusive, HCV inh inconclusive
C/C(=N\NC(=O)Cn1cnc2ccccc21)c1cccs1	none
Cc1ccc(C(=O)OCC(=O)Nc2cc(C(C)(C)C)no2)c(C)c1	none (no result: Marburg entry inh, Shiga inhibitor, LASV entry inh, CHX counter)
CCN(CC(O)Cn1c2ccccc2c2ccccc21)S(=O)(=O)c1ccc(F)cc1 (stereo not given)	Marburg entry inh inconclusive, FMDV inh 28µM, HCV inh inconclusive
COc1ccc(C(=O)n2cc(C(=O)c3cc(C)ccc3O)cn2)cc1	Marburg entry inh inconclusive
Cn1c(/N=C/c2c(O)ccc3ccccc23)nc2ccccc21	Shiga inhibitor 81, CHX counter 69
O=C(N/N=C/C=C\c1ccccc1[N+](=O)[O-])c1cc(-c2ccc3ccccc3c2)n[nH]1	Marburg entry inh inconclusive, LASV entry inh inconclusive, CHX counter 11, HCV inh inconclusive
N#C/C(=C\c1c[nH]c2ccc(Br)cc12)c1ccccn1	Marburg entry inh 13µM, LASV entry inh inconclusive, HCV inh 11µM
COCC(=O)Nc1nnc(C2CCCCC2)s1	Shiga inhibitor 53, CHX counter 20
CC(C)Oc1ccc(NC(=O)c2ccncc2)cc1	Shiga inhibitor 63.4, CHX counter 18.7, HCV inh inconclusive
O=C(NCCCN1CCCC1=O)Nc1ccc(F)c(Cl)c1	CHX counter 47
Cc1ccc(Cn2c(O)c(N=NC(=S)Nc3ccccc3F)c3ccccc32)cc1	Marburg entry inh inconclusive, HCV inh inconclusive
CNC(=O)Cn1c(=O)n(C)c2ccccc21	none
O=C(NCCc1ccccc1)C(=O)Nc1cccc(Br)c1	none (no result: Marburg entry inh, Shiga inhibitor, CHX counter, HCV inh)
Cc1ccc(NC(=O)c2cccc(S(=O)(=O)N3CCN(c4ccc(F)cc4)CC3)c2)nc1	Marburg entry inh inconclusive, LASV entry inh inconclusive, FMDV inh inconclusive, HCV inh inconclusive
CN(c1ccccc1)S(=O)(=O)c1cc(C(=O)c2nccn2C)ccc1Cl	Marburg entry inh inconclusive, LASV entry inh inconclusive (no result: FMDV inh)
CCOC(=O)c1ccc(Nc2nc(=O)c3cccnc3s2)cc1	Marburg entry inh 2.1µM, CHX counter 22 (no result: HCV inh)
CC[C@]12CCCN3CCc4c(n(c5ccccc45)[C@@](O)(C(=O)OC)C1)[C@@H]32	none (no result: Marburg entry inh, Shiga inhibitor, LASV entry inh, CHX counter)
OCC(Cc1ccccc1)NCc1ccccc1C(F)(F)F (stereo not given)	Marburg entry inh inconclusive
CCc1ccccc1N1CC(c2nc3ccccc3n2CCOc2ccc(Cl)c(C)c2)CC1=O (stereo not given)	Marburg entry inh inconclusive, LASV entry inh inconclusive, FMDV inh 28.2µM (no result: Shiga inhibitor, CHX counter, HCV inh)
N/C(=N\OC(=O)c1cccnc1)c1ccccc1Cl	Shiga inhibitor 84.3, CHX counter 27.4, HCV inh inconclusive (no result: Marburg entry inh, LASV entry inh)
Cc1ccc(C)c(NC(=S)N2CCN(c3ccccn3)CC2)c1	none (no result: Marburg entry inh, LASV entry inh)
CCCCCc1nc2c(=O)n(C)c3ccccc3c2o1	Shiga inhibitor 123, CHX counter 64
CC(C)(C)c1ccc(/C=N/NC(=S)NC2CCCCC2)cc1	Marburg entry inh inconclusive, Shiga inhibitor 47, LASV entry inh inconclusive, HCV inh inconclusive
CCCc1nc2oc3c(NCCN(C)C)ncnc3c2c2c1CCCC2	Marburg entry inh inconclusive, LASV entry inh 16.4µM, HCV inh inconclusive
Cc1ccc(-c2nc3cccnc3s2)cc1NS(=O)(=O)c1cccs1	Shiga inhibitor 38, CHX counter 19 (no result: Marburg entry inh, LASV entry inh)
O=C(O)C1CCCCC1C(=O)Nc1ccc(S(=O)(=O)N2CCOCC2)cc1 (stereo not given)	LASV entry inh inconclusive (no result: Shiga inhibitor, CHX counter)
CCOC(=O)c1oc2ccc(CNC(C)(C)C)c(Cl)c2c1C	Marburg entry inh inconclusive, Shiga inhibitor 27, CHX counter 16, HCV inh inconclusive (no result: FMDV inh)
C=CCn1c(SCc2nc3scc(-c4ccccc4)c3c(=O)[nH]2)nnc1-c1ccccc1F	Marburg entry inh inconclusive, FMDV inh 28.2µM
